From PubChem BioAssay (NCI) come the findings set out here.

Structures are written as SMILES. Where “and” joins values, the source holds several entries; their conditions need not be identical. Equal values may be shown once. About 79,000 compounds went through this panel and 15% of them were active in at least one assay; those are over-represented in the sample as a whole. Some structures have more than one record in an assay (separate samples or runs), and their calls can disagree. Calls of active or inactive are those of the source. Cut-off read from the data, not from the text of the source: active = growth inhibition above about 70%; inactive = the rest.

The nature of experiment [1]: NCI Yeast Anticancer Drug Screen. Data for the rad50 strain (AID 155).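 Note: 0% = growth of vehicle-only cultures of the same strain.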 To be noted: S. cerevisiae rad50 strain growth inhibition, stronger effect = higher value. The gist of the method:
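Growth of the mutant yeast was measured after compound exposure and referenced to vehicle-treated cultures.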

A short description of experiment [2]: NCI Yeast Anticancer Drug Screen. Data for the mec2-1 strain (AID 157). To be noted: S. cerevisiae mec2-1 strain, stronger effect = higher value. The gist of the method:
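Vehicle-treated cultures served as reference for growth inhibition of compound-exposed mec2-1 yeast.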

Experiment [3] can be described thus: NCI Yeast Anticancer Drug Screen. Data for the sgs1 mgt1 strain (AID 161).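 Note: 0% = growth of cultures given vehicle only.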 To be noted: S. cerevisiae sgs1 mgt1 strain, stronger effect = higher value. In a few lines: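 Read-out: growth inhibition vs vehicle controls. Cells: mutant yeast strain deficient in DNA damage repair.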
Experiment [4] is described as follows: NCI Yeast Anticancer Drug Screen. Data for the cln2 rad14 strain (AID 165).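 Note: 0% = growth equal to vehicle treated cultures.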 The note with it: S. cerevisiae cln2 rad14 strain, stronger effect = higher value. The gist of the method: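 Each compound was tested on cln2 rad14 yeast. Inhibition of growth was calculated against vehicle-exposed controls.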
The nature of experiment [5]: NCI Yeast Anticancer Drug Screen. Data for the bub3 strain (AID 167). To be noted: S. cerevisiae bub3 mutant strain, stronger effect = higher value. The gist of the method:
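Whole-cell yeast assay. The mutant strain was incubated with compounds, and growth inhibition was determined by comparison with vehicle-treated cells.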

The nature of experiment [6]: NCI Yeast Anticancer Drug Screen. Data for the mlh1 rad18 strain (AID 175). The note with it: S. cerevisiae mlh1 rad18 strain growth inhibition, stronger effect = higher value. The gist of the method:
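Vehicle-treated cultures served as the reference for growth inhibition in a yeast strain carrying DNA damage repair alterations exposed to each compound.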

Where [7] appears, read: at 5.0 µM (retest, dose inferred, filed as 0.5).
[8] abbreviates: at 50.0 µM (retest, dose inferred, filed as 5.0).

As for `O=[N+]([O-])c1ccc2c[n+]3ccccc3cc2c1`, the growth inhibition in experiment [1] (setting [7]) is 21% (inactive); in experiment [1] (setting [8]) it was 84% (active); in experiment [1] (at 50.0 µM), 80.3% (active); in experiment [2] (setting [7]), 4% (inactive); in experiment [2] (setting [8]), 50% (inactive); in experiment [2] (at 50.0 µM), 5.3% (inactive). The growth inhibition is 2% (inactive) in experiment [3] (setting [7]); 56% (inactive) in experiment [3] (setting [8]); 36.2% (inactive) in experiment [3] (at 50.0 µM); 1% (inactive) in experiment [4] (setting [7]); 43% (inactive) in experiment [4] (setting [8]); -17.4% (inactive) in experiment [4] (at 50.0 µM). Also, the growth inhibition in experiment [5] (setting [7]) is -5% (inactive); in experiment [5] (setting [8]), 56% (inactive); in experiment [5] (at 50.0 µM) it was 3.8% (inactive); in experiment [6] (setting [7]), 12% (inactive); in experiment [6] (setting [8]) it was 86% (active); in experiment [6] (at 50.0 µM) it was 62% (inactive).

Regarding `COc1ccc(C(Cc2ccc(Cl)c(Cl)c2)NCCO)cc1` (configuration not stated), the growth inhibition in experiment [1] (setting [7]) is -16% (inactive); in experiment [1] (setting [8]), 37% (inactive); in experiment [1] (at 50.0 µM), 75% (active); in experiment [2] (setting [7]), -5% (inactive); in experiment [2] (setting [8]), -1% (inactive); in experiment [2] (at 50.0 µM), 23.3% (inactive). The growth inhibition in experiment [3] (setting [7]) was -35% (inactive); in experiment [3] (setting [8]), 27% (inactive); in experiment [3] (at 50.0 µM) it was 31.1% (inactive); in experiment [4] (setting [7]) it was -2% (inactive); in experiment [4] (setting [8]), 10% (inactive); in experiment [4] (at 50.0 µM) it was 11.9% (inactive). Also, the growth inhibition in experiment [5] (setting [7]) is 4% (inactive); in experiment [5] (setting [8]), 32% (inactive); in experiment [5] (at 50.0 µM), 59.1% (inactive); in experiment [6] (setting [7]) it was 3% (inactive); in experiment [6] (setting [8]) it was 48% (inactive); in experiment [6] (at 50.0 µM), 86.2% (active).

Regarding `N=C(N)c1ccccc1`, the growth inhibition was 12% (inactive) in experiment [1] (setting [7]); 79% (active) in experiment [1] (setting [8]); -2.25% (inactive) and 80.2% (active) in experiment [1] (at 50.0 µM); -1% (inactive) in experiment [2] (setting [7]); 20% (inactive) in experiment [2] (setting [8]); 5.4% (inactive) and 2.1% (inactive) in experiment [2] (at 50.0 µM). Also, the growth inhibition in experiment [3] (setting [7]) is 2% (inactive); in experiment [3] (setting [8]), 23% (inactive); in experiment [3] (at 50.0 µM), -1.6% (inactive) and 17.9% (inactive); in experiment [4] (setting [7]), 6% (inactive); in experiment [4] (setting [8]) it was 13% (inactive); in experiment [4] (at 50.0 µM) it was -0.6% (inactive) and 49.5% (inactive). In addition, the growth inhibition in experiment [5] (setting [7]) is -2% (inactive); in experiment [5] (setting [8]) it was 8% (inactive); in experiment [5] (at 50.0 µM), 6.9% (inactive) and 25.4% (inactive); in experiment [6] (setting [7]) it was -2% (inactive); in experiment [6] (setting [8]), 22% (inactive); in experiment [6] (at 50.0 µM), -14.5% (inactive) and 46.6% (inactive).

Turning to `O=[C-]CCCCCC[C-]=O.[C-]#[O+].[C-]#[O+].[C-]#[O+].[C-]#[O+].[Fe+6].[Fe+6].[c-]1[c-][c-][cH-][c-]1.[c-]1[c-][c-][cH-][c-]1`, the growth inhibition was 9% (inactive) in experiment [1] (setting [7]); 97% (active) in experiment [1] (setting [8]); 97.9% (active) in experiment [1] (at 50.0 µM); 13% (inactive) in experiment [2] (setting [7]); 97% (active) in experiment [2] (setting [8]); 98.5% (active) in experiment [2] (at 50.0 µM). The growth inhibition in experiment [3] (setting [7]) was 1% (inactive); in experiment [3] (setting [8]) it was 98% (active); in experiment [3] (at 50.0 µM), 96.8% (active); in experiment [4] (setting [7]) it was 1% (inactive); in experiment [4] (setting [8]), 97% (active); in experiment [4] (at 50.0 µM), 97.8% (active). For the same molecule, the growth inhibition in experiment [5] (setting [7]) is -4% (inactive); in experiment [5] (setting [8]), 97% (active); in experiment [5] (at 50.0 µM), 99% (active); in experiment [6] (setting [7]), 5% (inactive); in experiment [6] (setting [8]), 98% (active); in experiment [6] (at 50.0 µM), 93.1% (active).

For `COc1ccc(Br)cc1/C=C/[N+](=O)[O-]`, the growth inhibition is 90% (active) in experiment [1] (setting [7]); 99% (active) in experiment [1] (setting [8]); 99.3% (active) in experiment [1] (at 50.0 µM); 90% (active) in experiment [2] (setting [7]); 99% (active) in experiment [2] (setting [8]); 99.2% (active) in experiment [2] (at 50.0 µM). In addition, the growth inhibition was 91% (active) in experiment [3] (setting [7]); 99% (active) in experiment [3] (setting [8]); 99.4% (active) in experiment [3] (at 50.0 µM); 83% (active) in experiment [4] (setting [7]); 99% (active) in experiment [4] (setting [8]); 77.8% (active) in experiment [4] (at 50.0 µM). Also, the growth inhibition in experiment [5] (setting [7]) is 92% (active); in experiment [5] (setting [8]), 99% (active); in experiment [5] (at 50.0 µM), 96.1% (active); in experiment [6] (setting [7]), 92% (active); in experiment [6] (setting [8]), 99% (active); in experiment [6] (at 50.0 µM), 98.7% (active).

As to `CCCCC1CCCCCCc2[nH]c(/C=C3\N=C(c4ccc[nH]4)C=C3OC)cc21` (configuration not stated), the growth inhibition in experiment [1] (setting [7]) was 24% (inactive); in experiment [1] (setting [8]) it was 91% (active); in experiment [1] (at 50.0 µM), 82.3% (active); in experiment [2] (setting [7]), 23% (inactive); in experiment [2] (setting [8]) it was 93% (active); in experiment [2] (at 50.0 µM) it was 86.5% (active). For the same molecule, the growth inhibition was 45% (inactive) in experiment [3] (setting [7]); 93% (active) in experiment [3] (setting [8]); 84.8% (active) in experiment [3] (at 50.0 µM); 39% (inactive) in experiment [4] (setting [7]); 94% (active) in experiment [4] (setting [8]); 81.2% (active) in experiment [4] (at 50.0 µM). Further, the growth inhibition is 29% (inactive) in experiment [5] (setting [7]); 93% (active) in experiment [5] (setting [8]); 81.9% (active) in experiment [5] (at 50.0 µM); 34% (inactive) in experiment [6] (setting [7]); 90% (active) in experiment [6] (setting [8]); 80.5% (active) in experiment [6] (at 50.0 µM).

For `S=C(S)N1CCOCC1`, the growth inhibition was 62% (inactive) in experiment [1] (setting [7]); 94% (active) in experiment [1] (setting [8]); -11.9% (inactive) in experiment [1] (at 50.0 µM); 50% (inactive) in experiment [2] (setting [7]); 84% (active) in experiment [2] (setting [8]); 28.1% (inactive) in experiment [2] (at 50.0 µM). The growth inhibition in experiment [3] (setting [7]) was 37% (inactive); in experiment [3] (setting [8]) it was 82% (active); in experiment [3] (at 50.0 µM), 42.7% (inactive); in experiment [4] (setting [7]) it was -2% (inactive); in experiment [4] (setting [8]), 75% (active); in experiment [4] (at 50.0 µM) it was -23.9% (inactive). In addition, the growth inhibition is 45% (inactive) in experiment [5] (setting [7]); 86% (active) in experiment [5] (setting [8]); 98.3% (active) in experiment [5] (at 50.0 µM); 60% (inactive) in experiment [6] (setting [7]); 88% (active) in experiment [6] (setting [8]); 19.5% (inactive) in experiment [6] (at 50.0 µM).

For the molecule `[Cl][Sn]([c]1ccccc1)[c]1ccccc1`, the growth inhibition in experiment [1] (setting [7]) is 41% (inactive); in experiment [1] (setting [8]), 93% (active); in experiment [1] (at 50.0 µM), 80.8% (active); in experiment [2] (setting [7]), 30% (inactive); in experiment [2] (setting [8]), 96% (active); in experiment [2] (at 50.0 µM) it was 85.8% (active). Also, the growth inhibition was 56% (inactive) in experiment [3] (setting [7]); 99% (active) in experiment [3] (setting [8]); 89% (active) in experiment [3] (at 50.0 µM); 34% (inactive) in experiment [4] (setting [7]); 97% (active) in experiment [4] (setting [8]); 54.2% (inactive) in experiment [4] (at 50.0 µM). Further, the growth inhibition was 57% (inactive) in experiment [5] (setting [7]); 98% (active) in experiment [5] (setting [8]); 87.8% (active) in experiment [5] (at 50.0 µM); 30% (inactive) in experiment [6] (setting [7]); 90% (active) in experiment [6] (setting [8]); 83.5% (active) in experiment [6] (at 50.0 µM).

Consider `O=C(CI)c1ccc[nH]1`, for which the growth inhibition is 65% (inactive) in experiment [1] (setting [7]); 99% (active) in experiment [1] (setting [8]); 99.3% (active) in experiment [1] (at 50.0 µM); 79% (active) in experiment [2] (setting [7]); 99% (active) in experiment [2] (setting [8]); 99.3% (active) in experiment [2] (at 50.0 µM). The growth inhibition was 74% (active) in experiment [3] (setting [7]); 99% (active) in experiment [3] (setting [8]); 99.5% (active) in experiment [3] (at 50.0 µM); 96% (active) in experiment [4] (setting [7]); 99% (active) in experiment [4] (setting [8]); 99.2% (active) in experiment [4] (at 50.0 µM). Also, the growth inhibition was 97% (active) in experiment [5] (setting [7]); 97% (active) in experiment [5] (setting [8]); 99.4% (active) in experiment [5] (at 50.0 µM); 74% (active) in experiment [6] (setting [7]); 97% (active) in experiment [6] (setting [8]); 99.3% (active) in experiment [6] (at 50.0 µM).
